EPAC1 agonist: qHTS for Agonist of cAMP-regulated guanine nucleotide exchange factor 3 (EPAC1): primary screen; AID 720707, 2013; EPAC1 agonist qHTS, biochemical assay; response scale: 100% = response to 6.5 mM cAMP; 360,000 compounds, 0.073% hits; Rap guanine nucleotide exchange factor 3 (Homo sapiens), O95398; Potency, µM (top dose mostly 154 µM), actives largely listed as activators; note: nearly all actives have a fitted effect of over 60% in size
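Nucleotide exchange by EPAC1 (100 nM) on Rap1B–BODIPY-GDP (250 nM) in the presence of 50 uM GDP is tracked fluorescently at 480/540 nm over 30 min. Signals are normalized to a 6.5 mM cAMP control.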
EPAC1 antagonist: qHTS for Antagonist of cAMP-regulated guanine nucleotide exchange factor 3 (EPAC1): primary screen; Rap guanine nucleotide exchange factor 3 (Homo sapiens), O95398; EPAC1 GEF assay, Rap1b-BODIPY-GDP exchange fluorescence; Potency, µM (doses to about 115 µM), most hits filed as inhibitors; 360,000 compounds, 0.14% hits; AID 720709, 2013; note: nearly all actives have a fitted effect of over 50% in size
EPAC2 antag: qHTS for Antagonist of cAMP-regulated guanine nucleotide exchange factor 2 (EPAC2): primary screen; EPAC2 GEF exchange of Rap1B-BODIPY-GDP, fluorescence; 360,000 compounds, 0.18% hits; Rap guanine nucleotide exchange factor 4 (Homo sapiens), Q8WZA2; Potency, µM (doses to about 114 µM), hits mostly inhibitors; note: nearly all actives have a fitted effect of over 45% in size
Target sequence (Q8WZA2 whole entry, looked up): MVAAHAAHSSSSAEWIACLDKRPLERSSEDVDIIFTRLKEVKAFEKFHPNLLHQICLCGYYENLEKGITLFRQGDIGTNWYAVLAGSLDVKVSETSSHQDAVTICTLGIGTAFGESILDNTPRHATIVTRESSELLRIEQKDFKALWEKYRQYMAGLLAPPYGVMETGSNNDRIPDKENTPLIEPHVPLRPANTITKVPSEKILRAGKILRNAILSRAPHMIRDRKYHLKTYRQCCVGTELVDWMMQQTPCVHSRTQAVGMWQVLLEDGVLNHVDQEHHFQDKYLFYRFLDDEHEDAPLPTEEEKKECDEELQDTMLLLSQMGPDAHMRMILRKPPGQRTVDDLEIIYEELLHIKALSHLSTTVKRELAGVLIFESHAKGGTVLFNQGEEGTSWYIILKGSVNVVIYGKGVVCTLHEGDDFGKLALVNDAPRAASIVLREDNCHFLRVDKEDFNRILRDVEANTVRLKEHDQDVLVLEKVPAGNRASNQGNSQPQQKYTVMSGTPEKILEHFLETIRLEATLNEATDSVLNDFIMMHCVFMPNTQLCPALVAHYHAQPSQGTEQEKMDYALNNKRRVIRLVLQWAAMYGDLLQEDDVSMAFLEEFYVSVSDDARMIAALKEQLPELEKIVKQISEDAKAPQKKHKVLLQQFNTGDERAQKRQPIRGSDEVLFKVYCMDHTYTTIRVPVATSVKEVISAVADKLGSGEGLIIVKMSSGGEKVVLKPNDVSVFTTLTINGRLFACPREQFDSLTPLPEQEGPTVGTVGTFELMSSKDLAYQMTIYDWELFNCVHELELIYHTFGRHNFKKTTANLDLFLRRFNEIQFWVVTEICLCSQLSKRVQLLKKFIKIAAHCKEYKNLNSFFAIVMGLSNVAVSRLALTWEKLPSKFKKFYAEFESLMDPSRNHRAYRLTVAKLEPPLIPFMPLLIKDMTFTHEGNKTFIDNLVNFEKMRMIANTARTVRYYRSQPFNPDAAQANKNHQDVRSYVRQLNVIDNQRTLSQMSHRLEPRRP
EPAC2 ag: qHTS for Agonist of cAMP-regulated guanine nucleotide exchange factor 4 (EPAC2): primary screen. Rap guanine nucleotide exchange factor 4 (Homo sapiens), Q8WZA2. EPAC2 activation, biochemical qHTS; response scale: 100% = 6.5 mM cAMP response. Potency, µM (doses to about 154 µM), usual class: activators. AID 720711, 2013. 360,000 compounds, 0.079% hits; note: nearly all actives have a fitted effect of over 50% in size
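qHTS, titration series. 100 nM EPAC2 / 250 nM Rap1B-BODIPY-GDP / 50 uM GDP; RT; ex 480/em 540 nm, 5-min reads to 30 min. Norm. to 6.5 mM cAMP = activation.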
USP1-UAF1 inh: Inhibitors of USP1/UAF1: Primary Screen. Ubiquitin carboxyl-terminal hydrolase 1 (Homo sapiens), O94782. recombinant USP1/UAF1, Ub-Rhodamine cleavage fluorescence. Potency, µM (series often up to 57.1 µM), usual class: inhibitors. 390,000 compounds, 0.23% hits. AID 743255, 2014; note: nearly all actives have a fitted effect of over 60% in size
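1 nM enzyme complex + cpd, 15 min RT; start with Ub-Rho 150nM final; kinetic fluorescence ex 480/em 540, 6 reads q60 s. Buffer 50mM HEPES pH 7.8, 0.5mM EDTA, 0.1 mg/ml BSA, 1mM TCEP, 0.01% Tween-20.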
Numbers stand for hits; - = inactive; ? = inconclusive; . = not tested or not shown. A selection: hits, their analogues and other compounds. The true share with any hit is near 0.49%. Calls come from the whole dose curve; as a rule, active = well fitted curve in the direction sought with a large enough effect; inconclusive = small, poorly fitted or top-dose-only effect, or another doubt; inactive = no such curve, though single readings can be large; an effect the other way counts as inactive or inconclusive.

SMILES | EPAC1 agonist | EPAC1 antagonist | EPAC2 antag | EPAC2 ag | USP1-UAF1 inh
COc1cc(/C=C2\SC(=S)N(NS(=O)(=O)c3ccc(C)cc3)C2=O)cc(OC)c1OC | - | 79µM | 50µM | - | -
COc1cc(C(=O)NCCc2sc(-c3cccc(F)c3)nc2C)cc(OC)c1OC | . | . | . | . | -
Cc1ccc(S(=O)(=O)N2CCCCC2)cc1C(=O)NCCC1=CCCCC1 | 112µM | - | - | - | -
COc1cccc(CNC(=O)C2=C(C)C(=O)OC23CCCCCC3)c1 | . | . | . | . | -
CCCCn1c(NC(=O)c2ccco2)c(S(=O)(=O)c2ccc(C)cc2)c2nc3ccccc3nc21 | - | - | - | - | ?
CCOC(=O)c1ccc(OC(=O)c2cn(-c3cccc(OC)c3)c(=O)c3ccccc23)cc1 | . | . | . | . | -
Cc1cccc(C(=O)Nc2cccc(C(=O)OCc3cc(=O)n4nc(C5CC5)sc4n3)c2)c1 | . | . | . | . | -
O=C(COc1ccccc1Cl)Nc1cccc(S(=O)(=O)NC2=NCCCCC2)c1 | 126µM | - | - | - | -
CCOC(=O)c1cc2c(=Cc3ccc(N(C)C)cc3)c3ccccc3n2[n+]1C | - | - | - | - | 15.8µM
O=C(O)CN1C(=O)/C(=C\c2ccccc2OCc2ccccc2)SC1=S | - | - | ? | - | -
COC(=O)c1sccc1S(=O)(=O)N(CC(=O)NCc1ccccc1)c1ccc(C)cc1 | . | . | . | . | -
O=C(N/N=C/c1cccnc1)c1ccccc1OCc1ccc(Br)cc1 | - | - | - | - | -
N#Cc1c(-c2ccccc2)nc(SCc2ccc(Cl)cc2)[nH]c1=O | - | 79µM | ? | - | ?
O=C1c2cccc3c(N4CCCCC4)ccc(c23)C(=O)N1c1cccc(O)c1 | ? | - | - | 100µM | ?
CCc1nnc(NS(=O)(=O)c2ccc(NC(=S)NC(=O)/C=C/c3ccc(F)cc3)cc2)s1 | - | 22µM | - | - | -
N#Cc1c(NC(=O)c2ccc(Br)o2)n(-c2ccccc2)c2nc3ccccc3nc12 | - | ? | ? | - | 6.31µM
CCc1nnc(NS(=O)(=O)c2ccc(NC(=S)NC(=O)c3ccc(Br)cc3)cc2)s1 | - | 56µM | - | - | -
COC(=O)Cc1c(C)c2ccc(OC(=O)c3ccco3)cc2oc1=O | - | - | - | 6.3µM | -
CCc1nc2c(OCc3cccc(Cl)c3)cccn2c1N(C)C(C)=O | - | - | - | 20µM | .
O=C(O)c1ccccc1-c1ccc(/C=C/c2cc(C(F)(F)F)[nH]c(=O)n2)o1 | 56µM | - | - | 100µM | 28µM
COCCCNC1=C(Cl)C(=O)c2ccccc2C1=O | - | - | - | - | ?
CCOc1ccc(NC(=O)CN(C)C(=O)c2cc(C3CC3)nn2-c2ccccc2)cc1OCC | 32µM | - | - | - | -
COc1ccc(N)c2c1C(=O)c1ccccc1C2=O | - | - | - | - | -
CCc1ccccc1N1CC(c2nc3ccccc3n2CCC2CCCCC2)CC1=O (stereo not given) | . | . | . | . | -
O=C(COC(=O)c1ccc([N+](=O)[O-])s1)Nc1ccc(Cl)cn1 | - | - | - | - | -
SMILES | EPAC1 agonist | EPAC1 antagonist | EPAC2 antag | EPAC2 ag | USP1-UAF1 inh
Cc1ccc(Cl)cc1N1CCN(C(=O)c2cn(C)c3ccc(S(=O)(=O)N4CCC(C)CC4)cc3c2=O)CC1 | . | . | . | . | -
C=CCN1C(=O)c2cccc3c(N4CCCCC4)ccc(c23)C1=O | - | - | - | 100µM | ?
CCOC(=O)C1=C(C)N=c2sc(=Cc3ccc(OCC(=O)O)cc3)c(=O)n2C1c1ccc(Cl)cc1 (stereo not given) | - | ? | - | - | .
Cc1nc(CN(C)c2ncnc3ccc(-c4ccc5c(c4)OCO5)cc23)cs1 | - | - | 31.6µM | - | .
COc1cc(/C=C2\SC(=Nc3ccccc3)NC2=O)cc(Cl)c1O | - | - | - | - | ?
Cc1ccc(N2C(=O)c3cccc4c(N5CCN(C)CC5)ccc(c34)C2=O)c2cccnc12 | - | - | - | - | 28µM
Cc1ccccc1-c1cc2c(nn1)-c1ccccc1C2=O | - | - | - | - | 32µM
CCCN1C(=O)CN(C2CCCCCC2)C(=O)C1c1ccc(OCC)c(OC)c1 (stereo not given) | . | . | . | . | -
O=C(O)CCCN1C(=O)/C(=C/c2cn(-c3ccccc3)nc2-c2cccs2)SC1=S | 56µM | - | - | ? | ?
CC(C)c1ccc(S(=O)(=O)/N=C2\C=C(NS(=O)(=O)c3ccccc3)C(=O)c3ccccc32)cc1 | - | - | ? | - | ?
Cc1noc(/C=C/c2ccc(-c3ccccc3Cl)o2)c1[N+](=O)[O-] | - | - | - | 100µM | ?
COc1ccc(C(=O)c2nccc3cc(OC)c(OC)cc23)cc1OC | - | - | - | - | 14µM
COc1ccc(NC(=O)Nc2ccccc2OCc2cc(=O)n3ccccc3n2)c(OC)c1 | . | . | . | . | -
Cc1n[nH]c(C)c1N1C(=O)c2cccc3c(N4CCCCCC4)ccc(c23)C1=O | ? | - | - | - | 25µM
O=C(N/N=C/c1ccc(-c2ccccc2C(=O)O)o1)c1cccs1 | - | - | - | - | -
O=C(CN1CCCN(Cc2ccccc2F)S1(=O)=O)Nc1ccc(F)c(Cl)c1 | . | . | . | . | -
Cc1ccccc1[C@@]1(C)ON(c2ccccc2C(F)(F)F)C1=O | - | - | ? | - | -
O=C(O)c1ccccc1NS(=O)(=O)c1ccc(N/N=C/c2cccc(O)c2O)c([N+](=O)[O-])c1 | - | 25µM | - | - | -
CC1(Cc2ccc(Cl)cc2)C(=O)Nc2ccc(-c3cccnc3)cc21 (stereo not given) | - | - | 50.1µM | - | .
CCCOc1ccc(C2C(=O)N(C3CCCCCC3)CC(=O)N2CCC)cc1OC (stereo not given) | . | . | . | . | -
Cc1cc(O)c(C(=O)/C=C/c2cccc([N+](=O)[O-])c2)c(=O)o1 | - | 56.2µM | - | - | -
N#C/C(=C\c1ccc(C(=O)O)cc1)c1nc2sc3c(c2c(=O)[nH]1)CCCC3 | 32µM | - | - | 56µM | ?
Cc1ccccc1NC(=O)COC(=O)c1ccc(CSc2ccc(Cl)cc2)cc1 | - | - | - | - | -
COC1=C(Br)C(=O)c2nc(C)ccc2C1=O | - | ? | ? | - | 25µM
Cc1c2ccccc2nc2c(F)c(NCCO)c(F)c(F)c12 | - | 28µM | - | - | ?
COc1ccc2noc3c2c1C(=O)c1ccccc1-3 | 100µM | - | - | ? | 4µM
Cc1ccc(C(=O)NCC(c2ccc3c(c2)OCO3)N2CCN(c3ccc(F)cc3)CC2)cc1 (stereo not given) | . | . | . | . | -
CCc1nnc(NS(=O)(=O)c2ccc(N/C=C\C(=O)c3ccc4ccccc4c3)cc2)s1 | - | 50µM | - | - | -

Screens from PubChem BioAssay.
